# Screens: PubChem, National Center for Advancing Translational Sciences (NCATS)
# Compounds with a hit are over-represented: about 18% of the library has one in this group of screens.
# TDP1 cell noCPT = qHTS for Inhibitors of human tyrosyl-DNA phosphodiesterase 1 (TDP1): qHTS in cells in absence of CPT; DT40 Tdp1-/- hTDP1 cells, no CPT, ATP luminescence, 48 h; Potency, µM (series often up to 46.2 µM), for inactives: at the top dose activity change, negative = growth inhibition, most hits filed as inhibitors; actives 15% (n = 420,000); AID 686978, 2013; note: nearly all actives have a fitted effect of over 55% in size
#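 Cells were dispensed at 400 per well, compounds added by pin tool, plates incubated ≥48 hr at 37 °C, then CellTiter-Glo added for 30 min at room temperature before luminescence reading. Line: DT40 Tdp1-/- complemented with hTDP1; camptothecin omitted.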
# TDP1 block = inhibitors of human tyrosyl-DNA phosphodiesterase TDP1. Q9NUW8. recombinant TDP1, AlphaScreen DNA substrate cleavage. Potency, µM (highest dose often 130 µM), without a hit: at the top dose activity change, negative = inhibition, most hits filed as inhibitors. actives 0.28% (n = 350,000); note: nearly all actives have a fitted effect of over 40% in size
# Target sequence (Q9NUW8 whole entry, looked up): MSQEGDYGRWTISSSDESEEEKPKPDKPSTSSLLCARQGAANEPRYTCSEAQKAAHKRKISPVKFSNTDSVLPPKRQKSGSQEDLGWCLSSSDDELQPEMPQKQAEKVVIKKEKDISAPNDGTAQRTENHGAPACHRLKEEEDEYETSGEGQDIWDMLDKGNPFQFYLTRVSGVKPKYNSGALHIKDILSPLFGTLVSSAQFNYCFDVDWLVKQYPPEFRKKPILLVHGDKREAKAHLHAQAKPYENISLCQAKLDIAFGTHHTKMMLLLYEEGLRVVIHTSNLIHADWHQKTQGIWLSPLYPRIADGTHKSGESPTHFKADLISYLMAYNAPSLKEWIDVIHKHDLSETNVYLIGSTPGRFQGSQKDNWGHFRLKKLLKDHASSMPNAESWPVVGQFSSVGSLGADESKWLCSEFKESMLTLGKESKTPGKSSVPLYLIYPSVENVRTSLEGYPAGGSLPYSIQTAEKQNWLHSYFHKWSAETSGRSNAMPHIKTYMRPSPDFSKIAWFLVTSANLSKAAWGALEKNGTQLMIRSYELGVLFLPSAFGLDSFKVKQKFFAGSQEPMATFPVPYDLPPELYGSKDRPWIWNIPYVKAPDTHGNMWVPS
#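 Here, a 5' biotin and 3' phosphotyrosine-FITC DNA oligonucleotide reports Tdp1 activity: intact substrate bridges AlphaScreen beads, while cleavage leaves a 3' phosphate and drops signal. All incubations at room temperature.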
# KAT2A inh = inhibitors of human GCN5L2 histone acetyltransferase; Potency, µM (series often up to 58.9 µM), for the others: at the highest dose activity change, negative = inhibition, actives largely listed as inhibitors; GCN5L2 HAT assay, ThioGlo1 CoA-SH fluorescence; actives 0.21% (n = 390,000); Q92830
#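 qHTS, 1536-well. 20nM enzyme, pH 7.5 HEPES/EDTA/Tween-20 buffer; 15 min compound preinc., RT. Start: 75uM H3(1-25), 70uM AcCoA, 50uM ThioGlo1. Read Ex340/Em540 at t=0 (autofluorescence flag) and t=20 min.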
# TDP1 cell CPT = growth inhibition of DT40 Tdp1-/-;hTDP1 cells with camptothecin (screen for TDP1 inhibitors); chicken DT40 Tdp1-/-;hTDP1 cells + 20 nM CPT, ATP luminescence, 48 h; Potency, µM (highest dose often 46.2 µM), for inactives: at the highest dose activity change, negative = growth inhibition, most hits filed as inhibitors; actives 12% (n = 420,000); note: nearly all actives have a fitted effect of over 55% in size
#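 Chicken DT40 Tdp1-/- cells complemented with human TDP1, 400 cells/well, exposed to compounds plus 20 nM camptothecin for at least 48 h at 37 C; viability read as ATP content by CellTiter-Glo luminescence.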
# PLK1 PBD block = blocks phosphopeptide binding to human PLK1 polo-box domain; Plk1 PBD binding of FITC phosphopeptide, fluorescence polarization; P53350; Potency, µM, without a hit: max response, negative = inhibition, hits mostly inhibitors; actives 2.8% (n = 360,000); note: series mostly up to about 57 µM; nearly all actives have a fitted effect of over 65% in size
# VDR inh = blocks the human vitamin D receptor. VDR-SRC2-3 peptide fluorescence polarization, 2 h. Potency, µM, for inactives: max response, negative = inhibition, hits mostly inhibitors. actives 0.93% (n = 400,000)
#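 Fluorescence polarization assay measuring small-molecule disruption of VDR binding to the coregulator peptide SRC2-3. Compounds were pin-transferred (23 nl) into the reagent mix and incubated 2 h at room temperature before reading.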
# The depositor's hits bear a star; u = inconclusive; x = no result shown; ! = repeats disagree; [ ] = remark or other dose. Calls come from the whole dose curve; as a rule, active = well fitted curve in the direction sought with a large enough effect; inconclusive = small, poorly fitted or top-dose-only effect, or another doubt; inactive = no such curve, though single readings can be large; an effect the other way counts as inactive or inconclusive. % is set by controls: 0 for no effect and ±100 for the full control effect; potency is the fitted concentration of half-maximal effect.
SMILES,TDP1 cell noCPT,TDP1 block,KAT2A inh,TDP1 cell CPT,PLK1 PBD block,VDR inh
CC(C)COC(=O)N1C(COCc2ccccc2)CCC=CS1(=O)=O (stereo not given),x,-7%,x,x,x,-18%
O=C(OCc1ccccc1)c1ccccc1O,-3%,79µM*,-5%,1%,-7%,-15%
NS(=O)(=O)c1ccc(CCNC(=O)CSCC(=O)Nc2ccc(Cl)cc2)cc1,3%,1%,-1%,-11%,-10%,-10%
COc1ccc(CCNC(=O)c2cc3c(=O)n4ccccc4nc3n(Cc3ccco3)c2=N)cc1OC,13µM*,2%,u,21µM*,4%,-15%
CCc1c(C)c2ccccc2[nH]c1=O,u,x,x,-23%,x,x
COc1ccc(C(O)C2=CCCC2=O)cc1 (stereo not given),x,-5%,x,x,x,-4%
CCOC(=O)/C(C#N)=C/c1cn(CCC(=O)O)nc1-c1ccc(Cl)cc1,-15%,4%,-9%,-2%,-8%,-18%
CCC(=O)NNC(=S)NC(=O)c1ccc(C)cc1,10µM*,4%,-3%,u,u,-3%
Cc1cc2ncn(S(=O)(=O)c3ccc(S(N)(=O)=O)cc3)c2cc1C,-36%,x,x,-13%,2%,-10%
COc1ccc2c(c1)CC/C(=C/c1cc(OC)c(OC)c(OC)c1)C2=O,15µM*,6%,-19%,u,-6%,-20%
CC(C)CCN(Cc1ccco1)S(=O)(=O)c1csc(C(N)=O)c1,23µM*,2%,-6%,18µM*,-16%,-4%
CCc1ccc(-n2c(C)cc(/C=N/NC(=O)c3ccncc3)c2C)cc1,u,-2%,-12%,13µM*,-1%,26%
CCc1cc2c(Sc3nc4ccccc4s3)ncnc2s1,9.2µM*,0%,-10%,5.2µM*,-9%,-7%
CCn1cc(C(=O)O)c(=O)c2cc(F)c(N3CCN(C(=S)NC(=O)c4ccccc4Br)CC3)cc21,21µM*,3%,-21%,u,-2%,-14%
COc1ccc(N2C(=O)c3ccccc3C2=O)cc1,2%,1%,-10%,13%,-21%,-13%
CN(C)S(=O)(=O)c1ccc(-c2csc(N/N=C/c3ccc(O)cc3)n2)cc1,0.65µM*,7%,-6%,0.92µM*,-6%,8%
CCOc1ccc(NC(=O)c2cc(S(=O)(=O)N3CCc4ccccc43)ccc2F)cc1,9.2µM*,3%,-17%,8.2µM*,x,-3%
Cc1ccccc1-c1nc(NC(=O)CSc2ncnc3sc4c(c23)CCCC4)ns1,-4%,-1%,3%,0%,x,-2%
Cc1cc(-n2c(SCc3ccccc3F)nc3n[nH]c(C)c3c2=N)ccc1Cl,u,6%,0%,u,-9%,-18%
O=C(NCc1ccccc1)c1cc2sccc2n1Cc1ccc(Cl)cc1,-15%,-4%,2%,-14%,x,-5%
CCCC1O[C@@H]2C[C@H]3[C@@H]4CCC5=CC(=O)C=C[C@]5(C)C4[C@@H](O)C[C@]3(C)[C@]2(C(=O)CO)O1 (stereo not given in full),x,8%[56.1 µM],x,x,x,x
Cc1ccc(CNC(=O)c2ccc(Cn3c(=O)c4ccccc4n(CC(=O)Nc4ccc(C)cc4)c3=O)cc2)cc1,-23%,2%,0%,-26%,x,-8%
Cc1cccc(C)c1NC(=O)COC(=O)c1ccccc1[N+](=O)[O-],1%,4%,-3%,10%,-4%,7%
CC(Sc1ccccc1)C(=O)NCC(c1ccco1)N1CCCCC1 (stereo not given),u,0%,-3%,0%,-9%,-9%
COc1ccccc1NC(=O)Cn1c(=O)n(CCc2ccccc2)c(=O)c2c3c(sc21)CN(C(C)=O)CC3,16µM*,-2%,-3%,16µM*,x,-11%
SMILES,TDP1 cell noCPT,TDP1 block,KAT2A inh,TDP1 cell CPT,PLK1 PBD block,VDR inh
Cc1cccc(OC(C)C(=O)Nc2ncn[nH]2)c1 (stereo not given),6%,-1%,1%,7%,x,11%
Cc1ccc(-n2nc3c(c2NC(=O)c2cccs2)CSC3)cc1,u,6%,3.5µM*,u,-7%,9%
CN(Cc1ccccc1)S(=O)(=O)c1ccc(NC(=S)NC(=O)C2CCCCC2)cc1,15µM*,0%,6%,12µM*,-20%,-11%
COc1ccccc1N1CCN(CCCCNC(=O)c2ccc3ccccc3c2)CC1,21µM*,12%[56.1 µM],u,u,4%,0%
CCC(C)NCCCCOc1ccc(Cl)cc1C (stereo not given),21µM*,6%,1%,u,-5%,2%
COc1ccc(CCN=c2c([N+](=O)[O-])nn(-c3cccc(C)c3)n2O)cc1OC,u,5%,-10%,10µM*,2%,-1%
Cc1ccc(-c2nc(CS(=O)(=O)CC(=O)N3CCc4ccccc4C3)c(C)o2)cc1,21µM*,4%,-3%,18µM*,-8%,-15%
Cc1cc(C)nc(-n2nc(C)c3c2NC(=O)CC3c2ccccc2OC(C)C)n1 (stereo not given),18µM*,8%,-4%,16µM*,x,14%
O=C1C2C3C=CC(C3)C2C(=O)N1Nc1c(Cl)cc(Cl)cc1Cl (stereo not given),6%,8%,-7%,-20%,2%,3%
CCOc1ccc2nc(SCCNS(=O)(=O)c3ccccc3)sc2c1,16µM*,-3%,-10%,-28%,-6%,4%
COc1ccc(NC(=O)CN(C)C(=O)c2cccc(S(=O)(=O)N3CCN(c4ccc(F)cc4)CC3)c2)cc1,u,x,x,13µM*,-7%,-21%
O=[N+]([O-])c1cc(C(F)(F)F)ccc1Sc1ccc2ccccc2n1,-24%,8%,4%,-31%,30µM*,-26%
CCCNC(=O)c1ccc2c(c1)sc1nc(-c3ccc(C)cc3)cn12,5.8µM*,0%,-14%,5.8µM*,x,5%
CCCCCCN1CCN(C2CN(Cc3ccc(C)cc3)S(=O)(=O)C2)CC1 (stereo not given),u,x,x,23µM*,-7%,x
OC(c1ccccc1)(c1ccccc1)c1cnc2ccccn12,x,0%,x,x,x,x
COc1cc(CNc2ncnc3c2ncn3[C@H]2CN(Cc3ccc(-c4ccccc4)cc3)C[C@@H](CO)O2)cc(OC)c1OC,12µM*,x,x,8.2µM*,2%,x
CN(C(=O)c1cccc(NC(=O)Cc2ccc(NC(=O)C3CCN(C(=O)CCc4ccccc4)CC3)cc2)c1)C1CC1,10µM*,x,x,16µM*,-2%,-12%
Cc1ccc(-c2cc(C(=O)NCc3ccco3)c3ccccc3n2)o1,u,x,u,u,u,-3%
